Results as given in PubChem BioAssay (NCI).
Compounds without any hit were thinned out: in the full panel of roughly 83,000, 20% have a hit.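 A percent growth of 40 corresponds to 60% growth inhibition; 0 means no net growth; -100 means all cells died. Active threshold: below 10.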 Values without a mark were called inactive. Active and inactive are the calls of the source.

Key:
Assay in all cases: NCI-60 one-dose screen, 48 h (100 = growth as untreated, 0 = no growth, -100 = all killed)
Conditions in all cases: 10 µM
HCT-15 colon = system: HCT-15 colon
HT29 colon = system: HT29 colon
SNB-75 CNS = system: SNB-75 CNS
SNB-19 CNS = system: SNB-19 CNS
PC-3 prostate = system: PC-3 prostate
SK-MEL-5 melanoma = system: SK-MEL-5 melanoma
UACC-62 melanoma = system: UACC-62 melanoma
LOX IMVI melanoma = system: LOX IMVI melanoma
SK-MEL-28 melanoma = system: SK-MEL-28 melanoma

Row | SMILES | growth (HCT-15 colon) | growth (HT29 colon) | growth (SNB-75 CNS) | growth (SNB-19 CNS) | growth (PC-3 prostate) | growth (SK-MEL-5 melanoma) | growth (UACC-62 melanoma) | growth (LOX IMVI melanoma) | growth (SK-MEL-28 melanoma)
1 | CN1CCN(c2ccc(Nc3nc(NCCCNC(=O)c4ccc(Cl)cc4)c4sccc4n3)cc2)CC1 | 26.8% | 35.4% | 99.5% | 104% | 61.6% | 72.4% | 86% | 59.7% | 89.1%
2 | CCN1CCN(c2ccc(NC(=O)Nc3ccc(-c4cc(C(=O)NC)c5ncccc5n4)cc3)cc2C(F)(F)F)CC1 | -100% (active) | -100% (active) | -95% (active) | -100% (active) | -77.9% (active) | -100% (active) | -99% (active) | -100% (active) | -100% (active)
3 | COc1ccc(N2N=C(c3ccc4c(c3)OCCO4)CC2c2cccc(NC(=O)CCCNS(=O)(=O)c3ccc(F)cc3)c2)cc1 (stereo not drawn) | 67.5% | 84.4% | 42.4% | 69.3% | 52% | 64.2% | 61.8% | 72.5% | 81.5%
4 | CCCCCCCCCCCCCCCCCCCC(=O)NCCc1c[nH]c2ccc(OC(=O)CCCC(=O)OCCOOCCOOCCOOCCOOCCOOCCOOCCOOCCOOCCOOCCOOCCOOCCOC)cc12 | 56% | 63.4% | 110% | 69.1% | 22% | 99.6% | 67.1% | 27.2% | 88%
5 | COc1ccc2cc([C@H](C)C(=O)NCc3ccccc3)ccc2c1 | 29.1% | 5.25% (active) | 6.97% (active) | 31.7% | 49.5% | 18.7% |  | 43% | 64.4%
6 | Cc1ccc(C(=O)Nc2ccc(-n3c(C)nc4c(cnn4-c4ccccc4)c3=O)cc2)cc1 | 75.3% | 71.2% | 82.8% | 82.1% | 71.6% | 7.05% (active) | 60.8% | 67.2% | 80.7%
